Reference: ChEMBL document CHEMBL3988442, “University of Dundee, Small-Polar-MMV Screening Library” (2021)
For some assays here: Entries with a potency or affinity are not part of this list.

How the values were obtained:
Design in all cases: scale not given: direction of the effect not stated beside the values
[1] = biological target: Protein translocase subunit SecA (Escherichia coli (strain K12)) (UniProt P10408); experiment: Assay to Identify E. coli SecA ATPase Inhibitors; format: functional; settings: 30 µM
[2] = biological target: T1, Ubiquitin-activating enzyme e1, putative (Leishmania donovani (strain BPK282A1)) (UniProt E9BSI1); experiment: Leishmania donovani Ubiquitin Activating Enzyme (LdE1); format: functional; settings: 30 µM
T1 sequence (whole entry): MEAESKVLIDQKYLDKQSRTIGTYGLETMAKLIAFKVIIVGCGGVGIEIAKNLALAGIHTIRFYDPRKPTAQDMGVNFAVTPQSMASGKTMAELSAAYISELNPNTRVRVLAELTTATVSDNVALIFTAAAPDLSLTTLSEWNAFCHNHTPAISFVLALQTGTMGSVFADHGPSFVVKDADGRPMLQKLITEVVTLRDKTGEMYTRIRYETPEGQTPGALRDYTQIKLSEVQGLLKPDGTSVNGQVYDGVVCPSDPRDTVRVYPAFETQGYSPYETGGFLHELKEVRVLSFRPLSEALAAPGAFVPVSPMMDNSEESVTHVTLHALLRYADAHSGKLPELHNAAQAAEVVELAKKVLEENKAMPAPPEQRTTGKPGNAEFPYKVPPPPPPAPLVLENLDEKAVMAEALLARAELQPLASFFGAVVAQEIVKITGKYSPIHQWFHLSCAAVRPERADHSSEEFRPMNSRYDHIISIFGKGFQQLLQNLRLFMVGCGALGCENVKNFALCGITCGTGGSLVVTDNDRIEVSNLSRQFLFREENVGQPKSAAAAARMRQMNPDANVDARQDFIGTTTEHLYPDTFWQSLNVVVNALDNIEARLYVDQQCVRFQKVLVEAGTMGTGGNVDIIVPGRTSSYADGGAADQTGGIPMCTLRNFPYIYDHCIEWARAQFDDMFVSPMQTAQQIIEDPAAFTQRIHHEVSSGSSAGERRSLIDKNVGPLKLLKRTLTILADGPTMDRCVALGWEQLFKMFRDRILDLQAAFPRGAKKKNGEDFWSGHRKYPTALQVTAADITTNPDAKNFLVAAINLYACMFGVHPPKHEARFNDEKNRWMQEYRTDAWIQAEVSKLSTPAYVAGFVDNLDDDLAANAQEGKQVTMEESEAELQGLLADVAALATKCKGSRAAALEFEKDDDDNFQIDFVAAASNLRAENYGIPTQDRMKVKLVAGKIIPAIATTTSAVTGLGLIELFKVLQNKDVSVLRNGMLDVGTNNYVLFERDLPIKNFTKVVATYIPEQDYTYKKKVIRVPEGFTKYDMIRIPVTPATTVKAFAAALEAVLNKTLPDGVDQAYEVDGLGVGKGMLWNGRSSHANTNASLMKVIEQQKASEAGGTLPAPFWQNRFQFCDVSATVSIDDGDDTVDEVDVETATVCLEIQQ

[3] = biological target: AMP-activated protein kinase, AMPK (Homo sapiens) (UniProt P54646+O43741+P54619+Q9UGJ0+Q9Y478+Q13131+Q9UGI9); experiment: AMP-dependent Kinase enzyme assay. An in vitro enzyme assay that detects ADP turnover that is directly proportional to AMPK activity. This uses naive AMPK that is activated during the assay with MK-8722; format: functional; settings: 30 µM
[4] = biological target: Sialic acid-binding Ig-like lectin 9 (Homo sapiens) (UniProt Q9Y336); experiment: Hs-Siglec9 ALPHAscreen SOP 20170721; settings: 10 µM
[5] = test system: Trypanosoma cruzi; experiment: Trypanosoma cruzi phosphomannomutase and mannose-1-phosphate guanylyltransferase assay; format: functional; settings: 10 µM
[6] = biological target: T2, Arginase-2, mitochondrial (Homo sapiens) (UniProt P78540); experiment: in vitro enzyme assay to detect the production of urea directly proportional to the activity of Arginase II; format: functional; settings: 33.3 µM; note: in the data most compounds retested in dose-response had high values
T2 sequence (whole entry): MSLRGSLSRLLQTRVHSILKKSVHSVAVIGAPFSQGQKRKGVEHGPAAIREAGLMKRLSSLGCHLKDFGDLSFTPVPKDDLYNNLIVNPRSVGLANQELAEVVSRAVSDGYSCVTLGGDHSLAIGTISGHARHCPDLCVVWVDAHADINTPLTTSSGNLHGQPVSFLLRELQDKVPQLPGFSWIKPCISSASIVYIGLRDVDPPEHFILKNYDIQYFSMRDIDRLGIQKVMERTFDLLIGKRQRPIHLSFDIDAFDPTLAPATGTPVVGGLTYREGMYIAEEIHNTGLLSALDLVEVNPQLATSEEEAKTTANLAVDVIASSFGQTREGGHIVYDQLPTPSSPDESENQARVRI

[7] = biological target: T3, Proteasome subunit beta (Trypanosoma cruzi) (UniProt O96673); experiment: Trypanosoma cruzi proteasome chymotrypsin-like activity (TcProtChymo) assay.; note: in the data most compounds retested in dose-response had high values; format: functional; settings: 9.37 µM
T3 sequence (whole entry): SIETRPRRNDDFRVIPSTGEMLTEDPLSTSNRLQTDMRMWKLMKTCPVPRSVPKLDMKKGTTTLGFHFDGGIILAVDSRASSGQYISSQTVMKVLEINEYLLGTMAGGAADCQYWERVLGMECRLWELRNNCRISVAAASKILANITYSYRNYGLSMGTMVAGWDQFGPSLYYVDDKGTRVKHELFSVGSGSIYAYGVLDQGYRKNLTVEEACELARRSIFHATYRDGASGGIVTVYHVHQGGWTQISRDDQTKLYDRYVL

[8] = species on record: Homo sapiens; experiment: To identify inhibition of the IFN signalling (Jak-Stat) pathway via expression of an eGFP reporter gene under the control of an IFN-stimulated response element (ISRE) containing MxA promoter.; format: functional; settings: 30 µM
[9] = biological target: T4, Tyrosyl-tRNA synthetase, putative (Trypanosoma cruzi (strain CL Brener)) (UniProt Q4DSP6); experiment: Trypanosoma cruzi tyrosyl tRNA synthetase (TcYRS) _High Tyrosine SOP; format: functional; settings: 30 µM; note: in the data most compounds retested in dose-response had high values
T4 sequence (whole entry): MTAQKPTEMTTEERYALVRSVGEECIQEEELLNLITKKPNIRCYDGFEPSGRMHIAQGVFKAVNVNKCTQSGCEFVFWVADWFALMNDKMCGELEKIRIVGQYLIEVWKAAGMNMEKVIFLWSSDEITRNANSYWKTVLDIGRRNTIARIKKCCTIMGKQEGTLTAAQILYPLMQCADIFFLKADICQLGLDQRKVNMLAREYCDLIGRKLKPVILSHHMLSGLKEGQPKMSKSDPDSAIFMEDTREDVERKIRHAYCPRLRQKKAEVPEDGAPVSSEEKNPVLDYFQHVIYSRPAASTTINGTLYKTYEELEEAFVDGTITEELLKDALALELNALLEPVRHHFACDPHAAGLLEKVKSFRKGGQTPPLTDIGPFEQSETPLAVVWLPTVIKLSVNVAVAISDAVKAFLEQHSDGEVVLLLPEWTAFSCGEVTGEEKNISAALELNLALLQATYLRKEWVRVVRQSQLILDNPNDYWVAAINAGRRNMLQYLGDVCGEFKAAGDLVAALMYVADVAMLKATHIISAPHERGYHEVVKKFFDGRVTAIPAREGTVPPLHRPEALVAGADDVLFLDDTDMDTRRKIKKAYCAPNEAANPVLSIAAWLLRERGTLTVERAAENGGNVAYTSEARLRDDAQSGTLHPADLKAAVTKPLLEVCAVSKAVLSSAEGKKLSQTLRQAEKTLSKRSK

[10] = biological target: T4, Tyrosyl-tRNA synthetase, putative (Trypanosoma cruzi (strain CL Brener)); experiment: Trypanosoma cruzi tyrosyl tRNA synthetase (TcYRS) SOP; format: functional; settings: 30 µM
[11] = biological target: Chromo domain-containing protein 1 (Saccharomyces cerevisiae (strain ATCC 204508 / S288c) (Baker's yeast)) (UniProt P32657); experiment: ScCHD-1 Enzyme Inhibition Assay; format: functional; settings: 30 µM; note: in the data most compounds retested in dose-response had high values
Chain of Chromo domain-containing protein 1 (Saccharomyces cerevisiae (strain ATCC 204508 / S288c) (Baker's yeast)) (P32657 whole entry, the tested form may be a part): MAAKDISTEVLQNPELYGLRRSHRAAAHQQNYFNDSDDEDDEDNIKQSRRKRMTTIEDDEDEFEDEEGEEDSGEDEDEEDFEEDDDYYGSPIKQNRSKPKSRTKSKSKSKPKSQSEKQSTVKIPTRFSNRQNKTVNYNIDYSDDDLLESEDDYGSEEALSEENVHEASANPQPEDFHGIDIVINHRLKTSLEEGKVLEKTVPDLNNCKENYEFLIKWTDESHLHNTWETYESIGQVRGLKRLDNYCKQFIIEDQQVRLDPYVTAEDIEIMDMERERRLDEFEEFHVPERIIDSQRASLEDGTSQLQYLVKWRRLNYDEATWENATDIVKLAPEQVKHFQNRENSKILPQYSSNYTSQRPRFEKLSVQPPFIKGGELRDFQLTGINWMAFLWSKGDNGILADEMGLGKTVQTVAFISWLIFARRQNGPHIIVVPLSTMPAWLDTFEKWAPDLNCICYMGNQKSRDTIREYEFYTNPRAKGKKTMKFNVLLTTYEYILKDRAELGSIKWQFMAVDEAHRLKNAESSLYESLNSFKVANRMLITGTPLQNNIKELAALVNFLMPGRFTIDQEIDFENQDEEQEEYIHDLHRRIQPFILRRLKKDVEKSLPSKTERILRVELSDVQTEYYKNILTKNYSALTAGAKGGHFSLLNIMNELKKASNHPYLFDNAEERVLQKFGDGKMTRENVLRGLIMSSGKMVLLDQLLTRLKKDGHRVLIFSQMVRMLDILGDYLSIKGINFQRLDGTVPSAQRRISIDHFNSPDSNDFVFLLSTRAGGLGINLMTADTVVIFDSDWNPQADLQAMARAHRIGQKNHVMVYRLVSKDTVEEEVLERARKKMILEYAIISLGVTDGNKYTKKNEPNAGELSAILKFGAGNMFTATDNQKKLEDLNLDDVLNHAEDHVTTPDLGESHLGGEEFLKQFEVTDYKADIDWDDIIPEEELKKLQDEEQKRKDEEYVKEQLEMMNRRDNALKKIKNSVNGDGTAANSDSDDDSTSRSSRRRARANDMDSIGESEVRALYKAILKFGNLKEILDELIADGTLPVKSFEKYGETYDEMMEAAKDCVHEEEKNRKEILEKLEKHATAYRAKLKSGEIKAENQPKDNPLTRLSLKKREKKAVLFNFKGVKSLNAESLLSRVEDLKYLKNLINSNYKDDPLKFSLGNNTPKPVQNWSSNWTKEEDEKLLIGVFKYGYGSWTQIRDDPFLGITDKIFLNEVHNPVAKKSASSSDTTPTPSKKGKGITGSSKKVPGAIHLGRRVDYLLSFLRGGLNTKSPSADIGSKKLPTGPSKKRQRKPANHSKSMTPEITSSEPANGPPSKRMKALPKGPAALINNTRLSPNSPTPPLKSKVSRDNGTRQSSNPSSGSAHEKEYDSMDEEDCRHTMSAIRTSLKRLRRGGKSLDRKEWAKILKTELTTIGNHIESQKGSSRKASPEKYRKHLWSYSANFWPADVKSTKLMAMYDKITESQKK

Chain of Protein translocase subunit SecA (Escherichia coli (strain K12)) (P10408 whole entry): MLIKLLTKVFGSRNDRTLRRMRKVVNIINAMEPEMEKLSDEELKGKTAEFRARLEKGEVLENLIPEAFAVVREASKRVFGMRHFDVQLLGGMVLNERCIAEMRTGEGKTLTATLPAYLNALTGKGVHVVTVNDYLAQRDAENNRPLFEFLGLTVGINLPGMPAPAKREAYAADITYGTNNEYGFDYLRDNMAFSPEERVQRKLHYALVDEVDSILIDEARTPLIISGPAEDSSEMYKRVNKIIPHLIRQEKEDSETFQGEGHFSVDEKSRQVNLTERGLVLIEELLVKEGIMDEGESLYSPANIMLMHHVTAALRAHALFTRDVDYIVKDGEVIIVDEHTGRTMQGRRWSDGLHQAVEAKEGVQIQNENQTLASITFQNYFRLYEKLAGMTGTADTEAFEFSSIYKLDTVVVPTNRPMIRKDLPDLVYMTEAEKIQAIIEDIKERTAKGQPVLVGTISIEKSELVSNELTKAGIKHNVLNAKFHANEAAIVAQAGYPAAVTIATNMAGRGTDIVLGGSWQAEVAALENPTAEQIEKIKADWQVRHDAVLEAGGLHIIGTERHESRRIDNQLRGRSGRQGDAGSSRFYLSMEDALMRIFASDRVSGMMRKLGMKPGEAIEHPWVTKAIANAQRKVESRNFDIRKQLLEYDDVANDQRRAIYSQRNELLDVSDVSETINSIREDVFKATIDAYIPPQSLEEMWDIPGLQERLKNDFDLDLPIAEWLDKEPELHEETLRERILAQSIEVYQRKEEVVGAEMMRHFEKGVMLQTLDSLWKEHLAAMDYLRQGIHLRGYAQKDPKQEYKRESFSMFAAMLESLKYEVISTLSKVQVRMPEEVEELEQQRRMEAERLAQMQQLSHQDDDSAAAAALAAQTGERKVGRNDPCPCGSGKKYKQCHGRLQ
Chain of Sialic acid-binding Ig-like lectin 9 (Homo sapiens) (Q9Y336 whole entry): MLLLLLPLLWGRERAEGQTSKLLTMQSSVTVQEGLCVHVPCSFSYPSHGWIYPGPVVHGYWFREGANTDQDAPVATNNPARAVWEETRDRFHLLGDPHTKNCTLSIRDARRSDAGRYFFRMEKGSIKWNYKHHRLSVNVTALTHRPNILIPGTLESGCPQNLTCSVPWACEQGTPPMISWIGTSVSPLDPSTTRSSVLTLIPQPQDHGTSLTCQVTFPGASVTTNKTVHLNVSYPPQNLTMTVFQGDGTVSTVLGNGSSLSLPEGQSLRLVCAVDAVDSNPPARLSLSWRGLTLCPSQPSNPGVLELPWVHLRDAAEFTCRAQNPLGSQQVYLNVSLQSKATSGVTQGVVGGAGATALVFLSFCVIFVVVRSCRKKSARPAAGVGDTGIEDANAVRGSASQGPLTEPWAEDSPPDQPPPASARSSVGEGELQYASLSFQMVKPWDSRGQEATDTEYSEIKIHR

Row | SMILES | Percent Effect [1] | Percent Effect [2] | Percent Effect [3] | Percent Effect [4] | Percent Effect [5] | Percent Effect [6] | Percent Effect [7] | Percent Effect [8] | Percent Effect [9] | Percent Effect [10] | Percent Effect [11]
1 | Cc1cc(CN2CCC(CNC(=O)c3nccc4ccccc34)C2)[nH]n1 (stereo unspecified) | 1.25% | 10.8% | -15.5% | 7.44% | 4.2% | 15.6% | 12.3% | 26.4% | 11.8% | 25.9% | -2.74%
2 | CC(Cn1cccn1)NC(=O)NCCc1cnn(C)c1 (stereo unspecified) | 1.95% | 2.53% | -9% | -14.8% | -9.91% | 0.38% | 10.7% | 24.5% | 5.42% | 8.86% | -3.48%
3 | CCN(C)c1ncnc2c1CCN(C(=O)N1CCCC1)CC2 | 1.86% | 10.7% | -0.0235% | 0.87% | -8.88% | -54.7% | 17.6% | -9.36% | 4.17% | 15% | -5.04%
4 | CCCc1n[nH]c(C2CN(C(=O)C3=COCCC3)CCO2)n1 (stereo unspecified) | -3.49% | 2.63% | -0.787% | 5.25% | 2.52% | 1.44% | -2.96% | 2.6% | 2.46% | 1.24% | 10.7%
5 | Cc1noc(C(C)C)c1C(=O)NCC(c1cccc(F)c1)N(C)C (stereo unspecified) | 0.211% | -2.53% | 0.144% | -2.52% | -1.6% | 5.32% | -7.45% | 2.06% | 2.46% | -8.86% | 2.02%
6 | COc1cc(C(=O)NS(=O)(=O)c2cccc(C#N)c2)ccc1C | -1.35% | -10.8% | -1.79% | 1.78% | 7.15% | -0.554% | 2.33% | 10.3% | -5.94% | -1.22% | -2.42%
7 | CN1CCN(Cc2cccnc2)C2(CCN(c3ncc(F)cn3)C2)C1=O (stereo unspecified) | -4.27% | 5.2% | 2.79% | 8.1% | -0.885% | -13.8% | 2.33% | -4.32% | 4.3% | 8.64% | -0.489%
8 | O=C(c1cccn1Cc1cccs1)N1CCN(C2CC2)CC1 | -4.51% | 0% | 3.71% | 11% | 8.05% | 0% | 11.3% | -0.305% | 6.8% | 14.6% | -8.6%
9 | COCc1nc(C(=O)N2CCCC2c2ccccc2C)cs1 (stereo unspecified) | -2.11% | 3.8% | 3.68% | 5.3% | 0.513% | -4.09% | 13.2% | 16.4% | 9.38% | 22.8% | -22.3%
10 | Cc1noc(Cl)c1CC(=O)N1CCCC(n2cccn2)C1 (stereo unspecified) | -7.2% | 15.8% | -1.76% | 0.841% | -0.0934% | -3.96% | 0.592% | -4.99% | 10.3% | 16.1% | 1.45%
11 | CC(O)CN1CCN(Cc2csc(-c3ncccn3)n2)CC1 (stereo unspecified) | 1.21% | 7.89% | -3.51% | -8.16% | -3.02% | 3.55% | 24.6% | 16.8% | 5.32% | 15.6% | -4.73%
12 | CC(CN1CCOCC1)NC(=O)N(C)Cc1ccc(Cl)s1 (stereo unspecified) | 0.481% | 10.5% | 2.51% | -1.81% | -6.91% | 0% | 13.3% | 3.75% | 6.38% | 13% | -2.62%
13 | Cc1ccc(C(C)N(C)Cc2nc3c(cnn3C)c(=O)[nH]2)cc1 (stereo unspecified) | 0.32% | 16.2% | -5.9% | 6.25% | 1.21% | 3.88% | 15.8% | 21.7% | 7.92% | 13.4% | -7.48%
14 | CCOC(=O)c1sc2ccsc2c1CN | -2.04% | -5.41% | -6.96% | -0.173% | -5.29% | 3.88% | -7.36% | 20.9% | 0% | -1.22% | 5.83%
15 | CCc1cc(NCc2ccccc2CN2CCCC2)n2ncnc2n1 | -5.91% | 0% | -0.284% | -9.79% | -4.38% | 5.92% | 17.4% | -22.7% | 3.19% | -2.6% | -5.77%
16 | CC(=O)NCCC1CCCCN1S(=O)(=O)c1cccc(C#N)c1 (stereo unspecified) | -7.77% | 8.22% | 1.2% | 3.78% | 1.98% | -2% | 13.6% | 4.41% | 2.08% | 8.64% | 0.784%
